# KCNQ2 block = rat KCNQ2 potassium channel inhibitors, primary screen, cell-based, CHO-K1, FluxOR thallium flux, B-score. Potassium voltage-gated channel subfamily KQT member 2 (Rattus norvegicus), O88943. 20 min; hits give low values. B-score at 10 µM. 1.1% of 310,000 active;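 active means fluorescence ratio B-score at most minus 3 library SDs, with starting brightness B-score within 2 library SDs, cut at about -5.5 in these data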
# KCNQ2 pot = potentiators of rat KCNQ2 potassium channel. CHO-K1 KCNQ2, FluxOR thallium flux fluorescence; hits give high values. B-score at 10 µM. 0.54% of 310,000 active. AID 2239, 2010;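 active means fluorescence ratio B-score at least 3 SD of library B-scores, with initial fluorescence B-score within 3 of them, cut at about 5.3 in these data; same plate scores as AID 2156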;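 further: B-score of peak minus minimum over baseline fluorescence ratio after K+ and Tl+ stimulus; positive B-score means potentiation of KCNQ2 with more thallium influx and brighter signal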
# Starred values were filed as active, the others as inactive; i = inactive; nt = no result given. In the library only some 1.6% were active in any assay of this set; here they are far more common.
SMILES,KCNQ2 block,KCNQ2 pot
CN(C)S(=O)(=O)c1cccc(NC(=O)c2ccc(OC(F)(F)F)cc2)c1,i,2.5
O=C1CC(c2ccc(O)c(O)c2)Oc2cc(O)cc(O)c21 (stereo not drawn),i,0.26
Cc1cccc(N2CCN(C(=O)Cc3c(C(=O)O)[nH]c4ccc(Cl)cc34)CC2)c1C,i,7*
CCc1ccc2oc(C(=O)NC3CCS(=O)(=O)C3)cc(=O)c2c1 (stereo not drawn),i,nt
Cc1cccc(C(=O)Nc2nnc(S(=O)(=O)N3CCC(C)CC3)s2)c1,i,1.4
CC(C)(C)OC(=O)N1CCCC1C(=O)NCCc1ccccc1 (stereo not drawn),i,0.63
Cc1ccc(/C=C/C(=O)c2ccccc(=O)c2O)c(C)c1,i,5.9*
CC1CCC(C(C)C)C(OC(=O)C[n+]2cc(-c3ccc(Cl)cc3)n3c2CCC3)C1 (stereo not drawn),i,0.19
N#Cc1ccncc1S(=O)c1ccc(Cl)cc1 (stereo not drawn),i,nt
O=C(CSc1nc2ccccc2nc1N1CCCCC1)N1CCN(c2ccccc2)CC1,-7.7*,-7.7
C/C(=N/NC(=O)CN1CCN(Cc2ccccc2Cl)CC1)c1cccs1,i,1.7
O=C(N1CCOCC1)N(CCN1CCOCC1)Cc1cccc2ccccc12,i,nt
O=C(Nc1nc2c(F)cccc2s1)c1ccco1,i,0.45
COCC1CCN(C(=O)c2cc(COc3ccc4c(c3)CCCC4)on2)C1 (stereo not drawn),i,0.7
COc1ccc(C2CC(c3cccs3)=NN2S(C)(=O)=O)cc1 (stereo not drawn),i,0.71
N#C/C(=C\c1cc2c(cc1Br)OCO2)C(=O)NCC1CCCO1 (stereo not drawn),i,nt
Fc1cccc2sc(Nc3nc4cc5c(cc4s3)OCO5)nc12,i,6.9*
COC(=O)c1cn(NC(=O)Cc2ccc(Cl)c(Cl)c2)c(=O)c2ccccc12,i,30*
C=CCn1c(SCC(=O)NCCOC)nnc1-c1cc2c(s1)CCC(CC)C2 (stereo not drawn),i,nt
CN(C)CCCC1Sc2ccccc2Sc2ccccc21 (stereo not drawn),i,0.67
COc1ccc(-c2nc(=S)[nH][nH]2)cc1,-8.4*,-8.4
COc1cccc(CN2CCCC(C(=O)c3ccc4c(c3)OCO4)C2)c1O (stereo not drawn),i,nt
O=C(Cc1ccccc1)NCc1ccc2c(c1)OCO2,i,2.6
O=C(c1ccco1)n1nc(-c2ccccc2)nc1NCc1ccco1,i,0.1
CN(c1cccc(NC(=O)COc2ccc(Cl)cc2Cl)c1)S(C)(=O)=O,i,0.2
SMILES,KCNQ2 block,KCNQ2 pot
Cc1ccc(C2OC3=C(C(=O)CC(C)(C)C3)C(N)=C2C#N)o1 (stereo not drawn),i,5.3*
CN(CCOc1ccc(Br)cc1)C(=O)CNC(=O)c1ccc2ccccc2c1,-6.5*,-6.5
CCN(CC)c1ccc(/C=N/N2CCN(Cc3ccccc3Cl)CC2)c(O)c1,i,nt
CC(C(=O)N(C)c1ccccc1)N1CCN(C(=O)c2ccccc2)CC1 (stereo not drawn),i,1.6
Nc1c2c(nc3ccc(Br)cc13)N(C1CCCCC1)CC2,-5.8*,-5.8
COc1cccc(OCc2nnc(SCC(=O)NCc3ccco3)n2CCc2ccccc2)c1,-6.8*,-6.8
Cc1cc(/C(N)=N/OC(=O)Nc2ccc(Cl)cc2)no1,i,0.23
O=C(NCC1CCCN(Cc2ccc3c(c2)OCCO3)C1)c1ccc2c(c1)OCO2 (stereo not drawn),i,0.77
C=C1SC(=Nc2ccccc2Cl)N(C(=O)c2sc3ccccc3c2Cl)C1(C)C,-5.8*,-5.8
Cc1cc(OCC(=O)NNC(=O)c2cccnc2)cc(C)c1Cl,i,0.42
Cc1c(Cl)c([N+](=O)[O-])nn1CC(=O)N1CCN(C23CC4CC(CC(C4)C2)C3)CC1,i,nt
COc1cccc(CN(C)C(=O)c2cc(S(=O)(=O)N3CCN(c4ccccc4)CC3)ccc2Cl)c1,-5.6*,-5.6
CC1(c2ccccc2)CC(C)(C)N2C(=O)C3(C(C#N)=C(N)Oc4cc(O)ccc43)c3cccc1c32 (stereo not drawn),i,2.5
Cc1cc(C)n(-c2ccc(NC(=O)C3CCCCN3C(=O)c3sccc3C)cc2)n1 (stereo not drawn),i,3.2
C=CCn1c(C(C)NC(=O)C(C)(C)C)nc2ccccc21 (stereo not drawn),-6.6*,-6.6
CCn1c(C)nc2cc(C(=O)N/N=C/c3ccc(N4CCOCC4)cc3)ccc21,i,nt
CCc1nn(C(C)C(=O)N2CC(C)CC(C)C2)c(=O)c2cc3occc3n12 (stereo not drawn),-8.1*,-8.1
Cc1cccc(OCCCn2c(=O)sc3ccccc32)c1,i,nt
Cc1c(S(=O)(=O)N2CCCCC2)c(=O)n(C)c(=O)n1C,i,0.84
COc1ccc2sc(NC(=O)c3ccco3)nc2c1,i,0.45
O=C(NCCS(=O)(=O)N1CCN(c2ccccc2F)CC1)c1cccs1,i,nt

# Screens deposited in PubChem BioAssay by Johns Hopkins Ion Channel Center.
